Screening results as filed in PubChem.
Most compounds without a hit are left out; they make up all but 3.5% or so of the library.
Tau ThT inhib – qHTS for Inhibitors of Tau Fibril Formation, Thioflavin T Binding; Potency, µM (doses to about 57.4 µM), most hits filed as inhibitors; Microtubule-associated protein tau (Homo sapiens), P10636; AID 1460, 2008; recombinant tau K18 P301L, heparin-induced fibrillization, ThT fluorescence; 2.1% of 270,000 active; further: nearly all actives have a fitted effect of over 55% in size
Target sequence (P10636 561-689 P618L limits assumed): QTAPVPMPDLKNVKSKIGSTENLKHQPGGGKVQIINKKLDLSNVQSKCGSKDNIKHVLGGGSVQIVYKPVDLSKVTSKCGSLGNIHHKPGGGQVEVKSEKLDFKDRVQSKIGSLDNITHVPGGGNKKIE
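Aggregation was driven by heparin (20 uM final) acting on recombinant tau […] bearing P301L in 100 mM sodium acetate pH 7; fibrils were detected with Thioflavin T.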
TRb-SRC2 inh – qHTS for Inhibitors of the Interaction of Thyroid Hormone Receptor and Steroid Receptor Coregulator 2 | 0.065% of 280,000 active | AID 1469, 2008 | Thyroid hormone receptor beta (Homo sapiens), P10828 | TRbeta-SRC2 peptide binding, fluorescence polarization; receptor liganded with 1 µM T3 | Potency, µM (top dose mostly 106 µM), hits mostly inhibitors; further: nearly all actives have a fitted effect of over 50% in size
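Read-out is fluorescence polarization (555 nm excitation, 632 nm emission) of a Texas Red SRC2 coactivator peptide; loss of signal reflects blocked binding to human TRb ligand-binding domain in the presence of 1 uM T3.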
Tau FP inhib – qHTS for Inhibitors of Tau Fibril Formation, Fluorescence Polarization; Microtubule-associated protein tau (Homo sapiens), P10636; K18 P301L tau heparin fibrillization, Alexa594 FP, 6 h; Potency, µM (top dose mostly 57.7 µM), hits mostly inhibitors; 0.39% of 280,000 active; AID 1468, 2008; further: nearly all actives have a fitted effect of over 55% in size
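K18 P301L tau (15 uM unlabeled/0.24 uM Alexa 594-labeled, final) + compound + heparin 20 uM final; 100 mM NaOAc pH 7; 6 hr 37 C; ThT 30 uM final added, 1 hr RT; FP ex 555/em 632 nm.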
TexasRed fluor – Total Fluorescence Counterscreen for Inhibitors of the Interaction of Thyroid Hormone Receptor and Steroid Receptor Coregulator 2; 0.29% of 280,000 active; AID 1479, 2009; Potency, µM (top dose mostly 106 µM); TRb/SRC2 Texas Red total fluorescence interference; active means well fitted curve in either direction with a large enough effect; inconclusive means small, poorly fitted or top-dose-only effect
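Human TRβ ligand-binding domain (0.6 uM) and Texas Red SRC2 peptide (20 nM) in Tris buffer with 1 uM T3 and 5% DMSO were incubated with pinned compound for 5 hr at ambient temperature. Total fluorescence was computed as S + 2P (555/632 nm).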
Tau fluor cs – Counterscreen qHTS for Inhibitors of Tau Fibril Formation, Fluorescence Polarization; tau K18 P301L (four-repeat tau fragment) Alexa594 fluorescence, heparin fibrillization; Potency, µM (titrated, usually from 57.7 µM); 0.93% of 280,000 active; further: nearly all actives have a fitted effect of over 55% in size
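Human K18 P301L tau (15 uM unlabeled plus 0.24 uM Alexa 594-labeled, final) in 100 mM sodium acetate pH 7 was mixed with compound and 20 uM heparin and incubated 6 hr at 37 C.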
JMJD2E inh – qHTS Assay for Inhibitors of Human Jumonji Domain Containing 2E (JMJD2E). JMJD2E catalytic domain, FDH-coupled NADH fluorescence (FDH is formaldehyde dehydrogenase). 1.6% of 230,000 active. Lysine-specific demethylase 4E (Homo sapiens), B2RXH2. Potency, µM (series often up to 57.1 µM), actives largely listed as inhibitors; active means well fitted inhibition curve with a large enough effect, not every such curve was filed as active; inconclusive means small, poorly fitted or top-dose-only effect, or another doubt; inactive means no such curve, though single readings can be large or run the other way; further: nearly all actives have a fitted effect of over 50% in size
Target sequence (B2RXH2 1-337 limits assumed): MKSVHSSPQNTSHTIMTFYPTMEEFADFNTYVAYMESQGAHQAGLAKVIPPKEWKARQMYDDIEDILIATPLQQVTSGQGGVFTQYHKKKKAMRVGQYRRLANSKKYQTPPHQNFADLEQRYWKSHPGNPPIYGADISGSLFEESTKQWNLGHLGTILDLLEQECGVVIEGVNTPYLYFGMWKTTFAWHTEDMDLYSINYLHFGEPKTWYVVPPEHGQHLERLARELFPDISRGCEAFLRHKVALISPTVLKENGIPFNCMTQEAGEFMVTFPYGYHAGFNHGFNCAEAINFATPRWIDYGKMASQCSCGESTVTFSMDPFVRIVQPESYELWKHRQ
Hits are given with their value; . = inactive; ? = inconclusive; / = no result given; ! = not confirmed by another sample; [ ] = dose if it differs, or a comment. Unless noted, the call rests on the fitted dose curve; in most records, active means well fitted curve in the direction sought with a large enough effect; inconclusive means small, poorly fitted or top-dose-only effect, or another doubt; inactive means no such curve, though single readings can be large; an effect the other way counts as inactive or inconclusive.

SMILES | Tau ThT inhib | TRb-SRC2 inh | Tau FP inhib | TexasRed fluor | Tau fluor cs | JMJD2E inh
Cc1cc(N2CCN(C)CC2)nc2ccc(NC(=O)Nc3ccc(F)cc3)cc12 | ? | . | ? | . | ? | /
COc1ccc(C(=O)/C=C(\C)Nc2ccc3c(c2)OCO3)cc1 | 13µM | . | . | . | ? | .
CN=c1scc(-c2ccc(F)cc2)n1/N=C/c1ccc(O)c(O)c1 | 10µM | . | . | . | 17.8µM[quencher] | 28.2µM
C(=C\c1ccccc1)/C=N/Nc1nc2ccccc2s1 | ? | . | . | . | 10µM[quencher] | ?
Cn1ncc2c(Nc3ccc(O)cc3)nc(Cl)nc21 | . | . | . | . | . | .
COc1cc(C2N3CC4(C)CN2CC(C)(C3)C4)ccc1O (stereo unspecified) | . | . | . | . | . | .
NNC(=O)CP(=O)(c1ccccc1)c1ccccc1 | / | . | / | . | / | /
CCOC(=O)C(C)Sc1cc(CS(=O)(=O)c2ccccc2)nc(-c2ccccc2)n1 (stereo unspecified) | . | . | . | . | . | .
COc1ccc(CN2C(=O)Cc3c2nc(N)c2c(N)nc(N4CCOCC4)c(C#N)c32)cc1 | ? | . | . | . | . | ?
O=C(Cn1nc(-c2ccc(Cl)cc2)ccc1=O)NCc1ccccc1Cl | . | . | . | . | . | /
COCc1cc(O)c(O)c(O)c1-c1c(COC)cc(O)c(O)c1O | 3.2µM | . | 6.3µM | . | ? | /
COC(=O)c1cccc(NC(=S)Nc2ccccc2Cl)c1 | / | . | . | . | . | .
N=C1/C(=C\c2coc3ccc(O)cc3c2=O)C(=O)N=C2SC=CN12 | 13µM | . | . | . | ? | .
CC(C)c1nc(SCC(=O)N2c3ccccc3CC2C)c2ccccc2n1 (stereo unspecified) | ? | . | ? | . | . | .
Cc1cccc(Nc2ncnc3c2cnn3C)c1 | . | . | . | . | . | ?
CN(C)c1ccc(C(=C2C=CC(=[N+](C)C)C=C2)c2ccc(N(C)C)cc2)cc1 | 5.01µM | 100µM | 15.8µM | . | 7.08µM[quencher] | ?
N#C/C(=C\Nc1ccc2cn[nH]c2c1)c1nc(-c2ccc(Cl)cc2)cs1 | ? | 70.8µM | . | ? | ? | .
O=C(NCC(c1cccnc1)N1CCc2ccccc21)c1ccc(F)cc1 (stereo unspecified) | . | ? | . | 0.079µM[quencher] | . | /
O=c1cc(-c2ccc(O)cc2)oc2c(O)c(O)c(O)c(O)c12 | 14.1µM | . | ? | . | ? | 12.6µM
O=[N+]([O-])c1cc(Cc2ccccc2)cc(C=Nc2ccc(N3CCOCC3)cc2)c1O | 10µM | . | ? | . | ? | 15.8µM
CSc1ccc(/C=C/c2nc3ccccc3n2S(=O)(=O)c2ccc(Br)cc2)cc1 | . | . | ? | . | 32µM[quencher] | /
Cc1ccc(NC(=O)C2CCCN2S(=O)(=O)c2ccc3nc(-c4ccccc4)[nH]c3c2)cc1F (stereo unspecified) | . | . | ? | . | 28µM[quencher] | /
COc1ccc(C)cc1NC(=O)C(=O)NCC(c1cccnc1)N1CCN(c2ccccc2F)CC1 (stereo unspecified) | . | . | . | . | ? | /
COC(=O)c1sc(N2C(=O)c3oc4ccccc4c(=O)c3C2c2cccc(O)c2)nc1C (stereo unspecified) | / | . | . | . | . | .
C/C(=N\NC(=O)Cc1csc(N2CCOCC2)n1)c1ccccc1 | . | . | . | . | . | .
SMILES | Tau ThT inhib | TRb-SRC2 inh | Tau FP inhib | TexasRed fluor | Tau fluor cs | JMJD2E inh
O=C(COc1ccc(Cl)cc1)Nc1cnn(Cc2c(Cl)cccc2Cl)c1 | . | . | . | . | . | .
O=c1cc(-c2ccccc2)oc2cc(O)c(O)c(O)c12 | 25.1µM | ? | 28.2µM | 44.7µM![quencher] | ? | 12.6µM
Cc1ccc(-c2cc(-c3ccccc3)c(C#N)c(N)n2)o1 | ? | . | . | . | . | ?
O=C(NCCCN1CCOCC1)c1sc2cc([N+](=O)[O-])ccc2c1Cl | 28.2µM | . | ? | . | . | ?
Cc1csc(CNc2ncnc3ccc(-c4c(C)noc4C)cc23)c1 | / | . | / | . | / | /
Cc1ccc(NC(=O)CC2Nc3cccc4cccc(c34)NC2=O)cc1 (stereo unspecified) | 14µM | .[11.2 µM] | ? | .[11.2 µM] | 14µM[quencher] | /
O=C(O)c1ccccc1Nc1ccc([N+](=O)[O-])cc1C(=O)O | / | . | . | . | . | .
O=C(Nc1ccccc1-c1nc2ccccc2[nH]1)c1ccc(S(=O)(=O)N2CCCCC2)cc1 | . | . | 13µM | . | ? | .
CCN1CCN(c2c(/C=C3\SC(=S)N(Cc4ccco4)C3=O)c(C)c(C#N)c(=O)n2C)CC1 | / | . | . | . | ? | 13µM
CCC(=NCCc1c(C)[nH]c2ccc(OC(F)(F)F)cc12)C1=C(O)CC(c2ccccc2)CC1=O (stereo unspecified) | ? | . | . | . | ? | .
CCn1c2ccccc2c2cc(CN3CCN(Cc4cc(OC)ccc4O)CC3)ccc21 | . | . | . | . | ? | 18µM
CN(C)c1ccc(NC(=O)c2ccc(Cn3cc([N+](=O)[O-])cn3)cc2)cc1 | 12.6µM | . | . | . | ? | .
O=C1CC(c2ccco2)CC(O)=C1C=NCCN1CCNCC1 (stereo unspecified) | ? | . | . | . | . | ?
Cc1cc([N+](=O)[O-])ccc1N=Nc1c(N)[nH]n(-c2ccccc2)c1=O | 16µM | . | ? | . | ? | .
Cc1ccsc1CN(C(=O)c1oc2ccccc2c1C)C1CCS(=O)(=O)C1 (stereo unspecified) | . | . | . | . | . | /
CC(/C=C1\SC(=S)N(NS(=O)(=O)c2ccccc2)C1=O)=C\c1ccccc1 | 10µM | . | ? | . | . | .
Cc1cc(N/N=C/c2ccc([N+](=O)[O-])o2)nc2ccccc12 | 1.6µM | . | . | . | ? | .
COc1cccc(/C=N/NC(=O)c2cc3c(OC)c(OC)ccc3[nH]2)c1OC | 7.9µM | . | ? | . | ? | .
C/C(=N/NC(=O)c1ccncc1)c1cc2ccc(O)cc2oc1=O | ? | . | . | . | . | ?
O=C/C=C/c1ccc(O)cc1 | ? | . | . | . | ? | 28µM
